Compound activity: PubChem BioAssay, The Scripps Research Institute Molecular Screening Center
Rows were chosen to be rich in hits. Some 3.5% of all compounds tested hit in one or more screens of this group.
TEAD-YAP inh: TEAD-YAP interaction inhibition; HEK-TIYL cells, TEAD-Gal4/YAP UAS-luciferase luminescence; inhibition, % at 9.12 µM; 1.4% of 640,000 active; in the data active means inhibition above about 32%
FBW7 act: activators of human E3 ligase FBW7 | 0.13% of 650,000 active | AlphaScreen FBW7–phospho-cyclin E peptide binding, activator screen | Q969H0 | normalized activity (activation), % at 26.1 µM; in the data active means normalized activity above about 1.9%;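 further: purified mutant Fbw7 with reduced substrate affinity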
Target sequence (Q969H0 whole entry, looked up): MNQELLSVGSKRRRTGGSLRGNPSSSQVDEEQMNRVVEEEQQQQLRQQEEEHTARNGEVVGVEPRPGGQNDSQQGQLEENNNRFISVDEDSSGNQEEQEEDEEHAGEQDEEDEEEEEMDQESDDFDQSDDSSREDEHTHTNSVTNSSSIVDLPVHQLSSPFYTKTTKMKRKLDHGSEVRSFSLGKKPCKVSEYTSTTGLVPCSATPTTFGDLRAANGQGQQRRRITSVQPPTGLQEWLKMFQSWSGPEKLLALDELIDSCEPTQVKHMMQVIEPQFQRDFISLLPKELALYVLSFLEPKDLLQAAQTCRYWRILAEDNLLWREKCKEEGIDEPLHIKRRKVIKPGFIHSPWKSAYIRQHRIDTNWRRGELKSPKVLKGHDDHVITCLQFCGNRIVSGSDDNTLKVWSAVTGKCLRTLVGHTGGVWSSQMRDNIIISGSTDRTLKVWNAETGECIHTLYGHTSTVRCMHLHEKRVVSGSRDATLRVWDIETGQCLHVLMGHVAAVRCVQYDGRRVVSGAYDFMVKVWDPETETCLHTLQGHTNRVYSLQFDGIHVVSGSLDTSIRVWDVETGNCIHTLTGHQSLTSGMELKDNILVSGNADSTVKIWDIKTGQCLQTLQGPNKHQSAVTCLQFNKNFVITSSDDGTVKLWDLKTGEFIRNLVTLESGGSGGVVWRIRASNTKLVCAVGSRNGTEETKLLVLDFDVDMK
GPR151 ag: human GPR151 activation. Q8TDV0. PathHunter beta-arrestin GPR151 cells, luminescence. activation, % at 11.2 µM. 1% of 650,000 active; in the data active means activation above about 4.9%
MITF primary: inhibitors of human MITF; O75030; AlphaScreen MITF homodimerization, bead proximity signal; 0.91% of 650,000 active; inhibition, % at 2.6 µM; AID 1259374; in the data active means inhibition above about 50%
GPR151 conf act: human GPR151 activation, confirmation screen; shares compounds with GPR151 ag; GPR151 PathHunter beta-arrestin cells, luminescence, 90 min; % of EA-reagent control over plate median; activation, % at 11.2 µM; 6,700 tested, under 10 active;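 active means mean percent activation across replicates above the confirmation screen cutoff of 4.91%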
GPR119 ag: activates human GPR119 in a GPR151 counter-screen. shares compounds with GPR151 ag. GPR119 PathHunter beta-arrestin cells, luminescence, 90 min; 0 = compound-well median, 100 = enzyme-acceptor control. activation, % at 11.2 µM. 0.3% of 6,700 active. AID 1508611;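 active means mean percent activation in the counterscreen above 29.09%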;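 further: counterscreen on off-target GPR119 to flag nonselective hits from the GPR151 activator screen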
Of the large screens only hits and unclear results are named; the others gave an inactive call (follow-up assays come after a bar, where shown).

COCCNC(=O)/C(C#N)=C/c1cn(-c2ccccc2)nc1-c1cc2ccccc2o1	none
NC(=O)C1CCN(C(=O)CSCc2c(Cl)cccc2Cl)CC1	GPR151 ag 6.1 | GPR151 conf act inactive | GPR119 ag inactive
O=C(Nc1ccc(Oc2ccc(Cl)cc2)cc1)C1CCCN1C(=O)OCc1ccccc1 (centres undefined)	GPR151 ag 5.5 | GPR151 conf act inactive | GPR119 ag inactive
O=C1Nc2cc(C(=O)N3CCN(c4cccc(C(F)(F)F)c4)CC3)ccc2Sc2ccccc21	GPR151 ag 5.1 | GPR151 conf act inactive | GPR119 ag inactive
O=[N+]([O-])c1ccc(N2CCc3ccccc3C2)c([N+](=O)[O-])c1	none
COc1ccc(Br)cc1C(=O)Nc1cc(Cl)ccc1C(=O)O	GPR151 ag 8.4 | GPR151 conf act inactive | GPR119 ag inactive
CCOc1ccccc1NC(=O)CSc1ccc2nnc(-c3ccccc3)n2n1	none
O=C(Nc1c2c(nn1-c1ccc(F)cc1)CS(=O)(=O)C2)C1(c2ccc(Cl)cc2)CCCC1	GPR151 ag 5.1 | GPR151 conf act inactive | GPR119 ag inactive
CCOc1ccc(CC(=O)NCCc2c(C)[nH]c3c(C)ccc(F)c23)cc1OCC	GPR151 ag 6.5 | GPR151 conf act inactive | GPR119 ag inactive
CC(=O)NC1=NC(=O)/C(=C\c2cn(Cc3ccc(F)cc3Cl)c3ccccc23)S1	none
C/C(=C/c1ccccc1)C(=O)Nc1ccc(S(N)(=O)=O)cc1	GPR151 ag 5.0 | GPR151 conf act inactive | GPR119 ag inactive
O=C(CSc1ncc(-c2cccc(Br)c2)o1)Nc1ccc(F)cc1F	GPR151 ag 9.3 | GPR151 conf act inactive | GPR119 ag inactive
CCOC(=O)CN1C(=O)N[C@@H](c2cccc(C(F)(F)F)c2)C(C(C)=O)=C1C	GPR151 ag 10.0 (no result: TEAD-YAP inh) | GPR151 conf act inactive | GPR119 ag inactive
COc1ccc([N+](=O)[O-])cc1NC(C)C	GPR151 ag 5.0 | GPR151 conf act inactive | GPR119 ag inactive
Cc1ccc(CCNC(=O)CS(=O)(=O)Cc2nc(-c3ccccc3C)oc2C)cc1	none
CCOC(=O)N1CCC(N2CCN(S(=O)(=O)c3ccccc3)CC2)CC1	none
CCCOc1ccccc1CN1C(=O)C(=O)c2ccccc21	none
c1ccc(NC2=NCCC2)cc1	GPR151 ag 7.1 | GPR151 conf act inactive | GPR119 ag inactive
COc1ccccc1CNc1nc2ccccc2n1CCN1CCOCC1	none
CN1CCCc2cc(C(CNC(=O)NC(C)(C)C)N(C)C)ccc21 (centres undefined)	none
CCOc1ccc(C(=O)/C=C(\Nc2ccc(OC)cc2)C(=O)O)cc1	none
Cc1ccc(C(=O)NC(C)C2CC3CCC2C3)cc1 (centres undefined)	GPR151 ag 10 | GPR151 conf act inactive | GPR119 ag inactive
COc1ccc(OC)c(NC(=O)c2ccccc2C(F)(F)F)c1	GPR151 ag 6.6 | GPR151 conf act inactive | GPR119 ag inactive
COCCNC(=O)C1CCCN(S(=O)(=O)c2c(C)noc2/C=C/c2cccs2)C1 (centres undefined)	GPR151 ag 5.3 | GPR151 conf act inactive | GPR119 ag inactive
CCOC(=O)N1CCN(C(=O)c2ccc(CN3CCC(Cc4ccccc4)CC3)cc2)CC1	GPR151 ag 4.9 | GPR151 conf act inactive | GPR119 ag inactive
N#CC1C(=O)NC(=O)C([n+]2ccccc2)C1c1ccc(Cl)cc1 (centres undefined)	none
Nn1c(-c2ccncc2)nncc1=O	none
COc1ccc2c(c1)nc(SCC(=O)C(C)(C)C)n2C	none
CN(C)c1ccc(NC2CC(=O)N(c3ccc(F)cc3)C2=O)cc1 (centres undefined)	none
CC(=O)C1=C(O)C(=O)N(Cc2cccnc2)C1c1ccc(O)cc1 (centres undefined)	GPR151 ag 5.4 | GPR151 conf act inactive | GPR119 ag inactive
COc1ccc(S(=O)(=O)Oc2cccc(C=C3C(=O)NC(=O)NC3=O)c2)cc1	GPR151 ag 6.1 | GPR151 conf act inactive | GPR119 ag inactive
CC(C)(CN1CCN(c2ccccc2)CC1)NS(=O)(=O)c1ccccc1	GPR151 ag 5.5 | GPR151 conf act inactive | GPR119 ag inactive
COc1cccc(/C=N\Nc2nnc3c(n2)[nH]c2c(C)cccc23)c1	none
